{"source": "PubChem BioAssay (NCI)", "note": "About 83,000 compounds went through this panel and 20% of them were active in at least one assay; those are over-represented in the sample as a whole.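 Cells were grown in 96-well plates and exposed to the test compound at a single concentration for 48 hours; results are reported as percent growth, with values below 10 considered active.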 Unmarked numbers belong to inactive results. Active and inactive are the calls of the source."}
{"system": "HL-60(TB) leukemia", "assay": "NCI-60 one-dose screen, 48 h (100 = growth as untreated, 0 = no growth, -100 = all killed)", "details": "10 µM unless noted"}
{"smiles": "FC(F)(F)c1ccc2c(c1)n1cnnc1c1nncn21", "growth": "104%"}
{"smiles": "CSC1SCC2C(=O)N(C)C(C(C)C)C(=O)OCC(NC(=O)c3cnc4ccccc4n3)C(=O)NC(C)C(=O)N(C)C1C(=O)N(C)C(C(C)C)C(=O)OCC(NC(=O)c1cnc3ccccc3n1)C(=O)NC(C)C(=O)N2C", "note": "(stereo not given)", "growth": "-51.1% (active)"}
{"smiles": "COc1ccc(NC(=O)CSc2nc(C)c(C(C)=O)n2-c2ccc([N+](=O)[O-])cc2)cc1", "growth": "121%"}
{"smiles": "Cc1cc(NCCCNc2ccnc3cc(Cl)ccc23)nc(Nc2ccc(C(=O)N3CCCCC3)cc2)n1", "growth": "-63.2% (active)"}
{"smiles": "COc1ccc(C2[C@@H](c3ccccc3)C(=O)N2c2cc(OC)c(OC)c(OC)c2)cc1F", "note": "(stereo not given in full)", "growth": "-50.3% (active)"}
{"smiles": "CC(C)(C)n1cc(-c2ccnc(NCCCNS(=O)(=O)c3ccccc3)c2)c(-c2cccc(O)c2)n1", "growth": "32.8%"}
{"smiles": "CC[C@@H](C)/C=C(C)/C=C/C(=O)c1c(O)c(-c2ccc(O)cc2)cn(OC2CC(=O)CCC(C)OC(=O)CC2O)c1=O", "note": "(stereo not given in full)", "growth": "-10.1% (active)"}
{"smiles": "Cc1ccc(S(=O)(=O)N2CCc3ccc(O)c4c3C2Cc2cc(Cl)ccc2-4)cc1", "note": "(stereo not given)", "growth": "85.3%"}
{"smiles": "COc1cc(-c2cc(-c3nc4ccc(Cl)cc4[nH]3)[nH]n2)cc(OC)c1OC", "growth": "38.4%"}
{"smiles": "COc1ccc(Oc2c(I)cc(CC(NC(C)=O)C(=O)O)cc2I)cc1", "note": "(stereo not given)", "growth": "86.3%"}
{"smiles": "COc1cc2ncnc(Nc3ccc4c(cnn4C(=O)Nc4ccccc4)c3)c2cc1OC", "growth": "83.5%"}
{"smiles": "O=C(NCCN1CCOCC1)OCc1ccc2c(Cl)cc(Cl)c(O)c2n1", "growth": "73.1%"}
{"smiles": "CCCCCCCC/C=C/CCCCCCCC1=NC(C)(C)CN1c1ccccc1", "growth": "70%"}
{"smiles": "Cc1ccc(SCN2CCN(c3cccc(Cl)c3)CC2)cc1", "growth": "111%"}
{"smiles": "O=C(/C=C/c1c[nH]c2ccccc12)c1cc2ccccc2o1", "growth": "37.9%"}
{"smiles": "COc1cc(-c2cc3cnccc3c3nc(N)c4ccncc4c23)cc(OC)c1OC", "growth": "40.4%"}
{"smiles": "CCOC(=O)c1c(C)nc2c(c1N)CC(=O)N2Cc1ccc(F)cc1", "growth": "83.5%"}
{"smiles": "Cc1cc(=O)oc2cc(OCc3cn(CC(O)CO)nn3)ccc12", "note": "(stereo not given)", "growth": "110%"}
{"smiles": "CCCOc1ccc2nc(NC(=O)OC)[nH]c2c1", "growth": "3.05% (active)"}
{"smiles": "O=S(=O)(NCCNc1nccc(-c2c(-c3ccc(F)c(O)c3)nc3sccn23)n1)c1ccccc1", "growth": "71%"}
{"smiles": "COc1ccc(C2NC(=O)c3cc4c(cc3N2)OCO4)cc1", "note": "(stereo not given)", "growth": "-42% (active)"}
{"smiles": "CCCCCCCCCCCCCCCCS(=O)(=O)Nc1cc(C(=O)NN)cc(C(=O)NN)c1", "growth": "35.8%"}
{"smiles": "C=C1CC[C@@H]2[C@](C)(COC(C)=O)[C@H](OC(C)=O)CC[C@@]2(C)[C@@H]1CC(Nc1ccc(S(=O)(=O)Nc2nc(C)cc(C)n2)cc1)C1=CCOC1=O", "note": "(stereo not given in full)", "growth": "21.7%"}
{"smiles": "CCOC(=O)C1=C(C)NC(SCc2nnc(-c3ccc(Cl)cc3)o2)=NC1c1ccc(Cl)cc1Cl", "note": "(stereo not given)", "growth": "-6.39% (active)"}
{"smiles": "C[N+](C)(C)c1ccc(CC2c3ccccc3-c3ccccc32)cc1", "growth": "47.8%"}
{"smiles": "COc1ccc(/C=C2\\CCCC3=C2N=C2SC=NN2C3c2ccc(OC)c(OC)c2)cc1OC", "note": "(stereo not given)", "growth": "15%"}
{"smiles": "Oc1cc(/C=C/c2nc(N3CCOCC3)c3cc(Cl)c(Cl)cc3n2)cc(O)c1O", "growth": "99.4%"}
{"smiles": "CCN(CC)CCCC(C)N/C(c1cccc(OC)c1)=c1\\c(=O)[nH]n(-c2c3ccccc3nc3ccccc23)c(=O)\\c1=C(/NC(C)CCCN(CC)CC)c1cccc(OC)c1", "note": "(stereo not given)", "growth": "-43.5% (active)"}
{"smiles": "COc1cnc2c(c1)C(=O)c1c-2n(CCCn2ccnc2)c(=O)c2cc(Cl)ccc12", "growth": "-26.1% (active)"}
{"smiles": "CC(C)n1c(NCCc2ccc(O)c(O)c2)nc2c1c(=O)n(C)c(=O)n2C", "growth": "99.3%"}
{"smiles": "N#Cc1c(-c2ccc(F)cc2)nc(N=Nc2c(O)[nH]c3ccccc23)nc1N1CCOCC1", "growth": "101%"}
{"smiles": "O=C(CN1C(=O)NC2NC(=O)NC21)N/N=C/c1ccc(Cl)cc1Cl", "note": "(stereo not given)", "growth": "99.4%"}
{"smiles": "Cc1ccc(C(SCC(N)C(=O)O)(c2ccc(C)cc2)c2ccc(C)cc2)cc1", "note": "(stereo not given)", "growth": "-17% (active)"}
{"smiles": "Cc1ccc(C(=O)c2sc3nc4c(cc3c2N)CCCC4)c(C)c1", "growth": "-3.28% (active)"}
{"smiles": "C=C1c2c(C)nn(-c3ccc(S(N)(=O)=O)cc3)c2N(C)C23CC1C1(C)c4c(C)nn(-c5ccc(S(N)(=O)=O)cc5)c4N(C)C(C)(CC12)C3", "note": "(stereo not given)", "growth": "8.58% (active)"}
{"smiles": "CCN1Cc2nc3sc(C)c(C)c3c(=O)n2C=C1C", "growth": "1.07% (active)"}
{"smiles": "CC(C)(C)c1ccc(C(=O)Nc2sc3c(c2C(N)=O)CCC(=O)C3)cc1", "growth": "3% (active)"}
{"smiles": "Cc1cc(C)cc(OCC(=O)O)c1", "growth": "86%"}
{"smiles": "Clc1ccc(Nc2scc3[n+]2CCC3)cc1", "growth": "98.3%"}
{"smiles": "COC(=O)CCCCCN=Cc1c(O)c(O)c(C(C)C)c2cc(C)c(-c3c(C)cc4c(C(C)C)c(O)c(O)c(C=NCCCCCC(=O)OC)c4c3O)c(O)c12", "growth": "15.4%"}
